The full data set covers some 7,900 targets. This sample favours those with a hit. About 0.6% of all pairs of compound and target were hits. A number with no mark means an inactive call.
Tests used:
Assay in all cases: log2 fold change, soluble protein after heating vs DMSO (PISA); higher = thermal stabilisation; K562 cells, 10 uM, 30 min; active = over 0.2 and 3.5 SD of the protein, either way, in both replicates (recomputed)
[1] = compound: COC1=CC=C(C=C1)CN2C=CC3=C2C=C(C=C3)C(=O)NO
Summary of the method: (§1)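 Soluble protein was defined as the supernatant after 21,000xg for 90 min. It came from K562 cells at 2×10^6 cells/mL given 10 μM compound for 30 min, heated in aliquots for 3 min across 48°C-58°C, pooled, and extracted in PBS with 0.5% NP-40 at 4°C, and was quantified by TMTpro 16plex LC-MS/MS with equalised channel sums. Thermal stability against control samples, from duplicates, is reported as log2 fold change.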

filanesib = compound: CON(C)C(=O)N1N=C(c2cc(F)ccc2F)S[C@@]1(CCCN)c1ccccc1 [filanesib]
Summary of the method: as §1

zotarolimus = compound: CO[C@H]1C[C@@H]2CC[C@@H](C)[C@@](O)(O2)C(=O)C(=O)N2CCCC[C@H]2C(=O)O[C@H]([C@H](C)C[C@@H]2CC[C@H](n3cnnn3)[C@H](OC)C2)CC(=O)[C@H](C)/C=C(\C)[C@@H](O)[C@@H](OC)C(=O)[C@H](C)C[C@H](C)/C=C/C=C/C=C/1C [zotarolimus]
Summary of the method: as §1

idasanutlin = compound: COc1cc(C(=O)O)ccc1NC(=O)[C@@H]1N[C@@H](CC(C)(C)C)[C@](C#N)(c2ccc(Cl)cc2F)[C@H]1c1cccc(Cl)c1F [idasanutlin]
Summary of the method: as §1

alisertib = compound: COc1cc(Nc2ncc3c(n2)-c2ccc(Cl)cc2C(c2c(F)cccc2OC)=NC3)ccc1C(=O)O [alisertib]
Summary of the method: as §1

[2] = compound: COc1cc2nc(-c3cc(F)ccc3O)nc(N[C@@H]3CNC[C@H]3C(C)(C)O)c2cc1OC
Summary of the method: as §1

gefitinib = compound: COc1cc2ncnc(Nc3ccc(F)c(Cl)c3)c2cc1OCCCN1CCOCC1 [gefitinib]
Summary of the method: as §1

[3] = compound: COc1cccc2cc(-c3nc([C@H]4CC[C@H](C(=O)O)CC4)n4ncnc(N)c34)[nH]c12
Summary of the method: as §1

lapatinib = compound: CS(=O)(=O)CCNCc1ccc(-c2ccc3ncnc(Nc4ccc(OCc5cccc(F)c5)c(Cl)c4)c3c2)o1 [lapatinib]
Summary of the method: as §1

pictilisib = compound: CS(=O)(=O)N1CCN(Cc2cc3nc(-c4cccc5[nH]ncc45)nc(N4CCOCC4)c3s2)CC1 [pictilisib]
Summary of the method: as §1

[4] = compound: CS(=O)(=O)c1ccc(-c2cnc(N)c(C(=O)Nc3ccccc3)n2)cc1
Summary of the method: as §1

crizotinib = compound: C[C@@H](Oc1cc(-c2cnn(C3CCNCC3)c2)cnc1N)c1c(Cl)ccc(F)c1Cl [crizotinib]
Summary of the method: as §1

[5] = compound: C[C@@H]1COCCN1C2=NC(=NC(=C2)C3(CC3)S(=O)(=O)C)C4=C5C=CNC5=CC=C4
Summary of the method: as §1

[6] = compound: C[C@H](C1=CC=C(C=C1)C(=O)NC2=C3C=CNC3=NC=C2)N
Summary of the method: as §1

duvelisib = compound: C[C@H](Nc1ncnc2nc[nH]c12)c1cc2cccc(Cl)c2c(=O)n1-c1ccccc1 [duvelisib]
Summary of the method: as §1

gandotinib = compound: Cc1cc(Nc2cc(CN3CCOCC3)c3nc(C)c(Cc4ccc(Cl)cc4F)n3n2)n[nH]1 [gandotinib]
Summary of the method: as §1

tozasertib = compound: Cc1cc(Nc2cc(N3CCN(C)CC3)nc(Sc3ccc(NC(=O)C4CC4)cc3)n2)n[nH]1 [tozasertib]
Summary of the method: as §1

[7] = compound: Cc1cc(SCc2sc(-c3ccc(C(F)(F)F)cc3)nc2C)ccc1OCC(=O)O
Summary of the method: as §1

doramapimod = compound: Cc1ccc(-n2nc(C(C)(C)C)cc2NC(=O)Nc2ccc(OCCN3CCOCC3)c3ccccc23)cc1 [doramapimod]
Summary of the method: as §1

ispinesib = compound: Cc1ccc(C(=O)N(CCCN)[C@@H](c2nc3cc(Cl)ccc3c(=O)n2Cc2ccccc2)C(C)C)cc1 [ispinesib]
Summary of the method: as §1

UniProt O94967, sequence (O94967 whole entry, looked up): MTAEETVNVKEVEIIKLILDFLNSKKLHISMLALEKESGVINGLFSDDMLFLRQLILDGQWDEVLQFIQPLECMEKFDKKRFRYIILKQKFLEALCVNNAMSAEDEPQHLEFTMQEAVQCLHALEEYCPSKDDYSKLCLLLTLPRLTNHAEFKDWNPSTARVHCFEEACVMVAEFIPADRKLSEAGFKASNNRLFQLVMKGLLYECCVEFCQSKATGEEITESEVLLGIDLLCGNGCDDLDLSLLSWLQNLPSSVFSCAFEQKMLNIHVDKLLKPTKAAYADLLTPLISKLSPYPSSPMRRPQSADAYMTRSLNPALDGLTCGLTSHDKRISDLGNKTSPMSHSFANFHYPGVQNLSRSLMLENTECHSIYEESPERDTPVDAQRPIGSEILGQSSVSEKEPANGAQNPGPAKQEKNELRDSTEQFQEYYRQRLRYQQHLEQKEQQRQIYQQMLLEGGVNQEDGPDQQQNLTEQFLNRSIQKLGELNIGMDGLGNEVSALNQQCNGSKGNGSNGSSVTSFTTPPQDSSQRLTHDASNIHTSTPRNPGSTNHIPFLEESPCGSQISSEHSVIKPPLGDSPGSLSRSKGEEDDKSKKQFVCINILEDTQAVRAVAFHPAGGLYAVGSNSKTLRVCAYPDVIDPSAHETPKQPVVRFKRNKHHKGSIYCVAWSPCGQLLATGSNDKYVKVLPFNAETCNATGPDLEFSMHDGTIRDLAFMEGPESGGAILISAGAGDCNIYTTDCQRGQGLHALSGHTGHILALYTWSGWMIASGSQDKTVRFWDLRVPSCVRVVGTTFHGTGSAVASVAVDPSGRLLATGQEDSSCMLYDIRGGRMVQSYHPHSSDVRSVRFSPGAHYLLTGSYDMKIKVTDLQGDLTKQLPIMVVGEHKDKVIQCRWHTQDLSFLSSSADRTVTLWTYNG
UniProt Q9BZI7, sequence (Q9BZI7 whole entry, looked up): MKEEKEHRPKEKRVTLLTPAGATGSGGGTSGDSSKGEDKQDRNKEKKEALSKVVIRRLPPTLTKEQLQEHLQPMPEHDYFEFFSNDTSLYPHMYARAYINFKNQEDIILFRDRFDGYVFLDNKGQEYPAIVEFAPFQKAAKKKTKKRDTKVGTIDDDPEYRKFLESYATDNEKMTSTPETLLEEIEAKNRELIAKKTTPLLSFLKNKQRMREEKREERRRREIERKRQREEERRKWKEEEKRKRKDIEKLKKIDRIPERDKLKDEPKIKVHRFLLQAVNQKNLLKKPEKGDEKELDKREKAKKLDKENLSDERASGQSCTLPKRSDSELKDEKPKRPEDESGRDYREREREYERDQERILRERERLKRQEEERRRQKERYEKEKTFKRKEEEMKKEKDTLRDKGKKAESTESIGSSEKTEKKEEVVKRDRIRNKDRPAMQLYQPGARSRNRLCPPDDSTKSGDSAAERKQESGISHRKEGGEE
UniProt P30291, sequence (P30291 whole entry, looked up): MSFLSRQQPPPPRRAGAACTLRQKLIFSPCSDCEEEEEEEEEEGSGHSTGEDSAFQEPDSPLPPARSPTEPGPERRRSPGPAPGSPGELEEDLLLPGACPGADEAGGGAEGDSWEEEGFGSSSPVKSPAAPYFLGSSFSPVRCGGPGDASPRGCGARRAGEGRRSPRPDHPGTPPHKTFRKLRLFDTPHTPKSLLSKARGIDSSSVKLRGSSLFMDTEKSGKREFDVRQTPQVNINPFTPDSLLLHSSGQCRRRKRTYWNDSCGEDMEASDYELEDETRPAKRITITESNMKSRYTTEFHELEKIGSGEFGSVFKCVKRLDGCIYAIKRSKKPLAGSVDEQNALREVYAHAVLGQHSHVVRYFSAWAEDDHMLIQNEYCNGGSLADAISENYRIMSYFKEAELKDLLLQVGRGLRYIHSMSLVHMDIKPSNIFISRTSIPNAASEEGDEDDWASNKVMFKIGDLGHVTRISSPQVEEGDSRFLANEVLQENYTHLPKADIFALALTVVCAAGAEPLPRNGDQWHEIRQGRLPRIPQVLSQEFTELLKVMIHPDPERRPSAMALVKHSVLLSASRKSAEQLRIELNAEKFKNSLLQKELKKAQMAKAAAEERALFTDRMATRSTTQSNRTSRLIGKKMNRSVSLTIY
UniProt Q86WV6, sequence (Q86WV6 whole entry, looked up): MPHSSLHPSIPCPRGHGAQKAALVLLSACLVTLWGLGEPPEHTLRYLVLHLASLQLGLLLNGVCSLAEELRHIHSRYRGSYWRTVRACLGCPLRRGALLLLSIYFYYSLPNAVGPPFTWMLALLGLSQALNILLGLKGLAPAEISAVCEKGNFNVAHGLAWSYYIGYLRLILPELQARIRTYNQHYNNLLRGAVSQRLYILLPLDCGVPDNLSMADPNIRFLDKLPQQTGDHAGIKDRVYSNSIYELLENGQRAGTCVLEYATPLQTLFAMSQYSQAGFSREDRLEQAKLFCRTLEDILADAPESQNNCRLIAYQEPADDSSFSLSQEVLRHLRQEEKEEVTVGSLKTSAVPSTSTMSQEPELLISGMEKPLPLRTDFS
UniProt Q8N3P4, sequence (Q8N3P4 whole entry, looked up): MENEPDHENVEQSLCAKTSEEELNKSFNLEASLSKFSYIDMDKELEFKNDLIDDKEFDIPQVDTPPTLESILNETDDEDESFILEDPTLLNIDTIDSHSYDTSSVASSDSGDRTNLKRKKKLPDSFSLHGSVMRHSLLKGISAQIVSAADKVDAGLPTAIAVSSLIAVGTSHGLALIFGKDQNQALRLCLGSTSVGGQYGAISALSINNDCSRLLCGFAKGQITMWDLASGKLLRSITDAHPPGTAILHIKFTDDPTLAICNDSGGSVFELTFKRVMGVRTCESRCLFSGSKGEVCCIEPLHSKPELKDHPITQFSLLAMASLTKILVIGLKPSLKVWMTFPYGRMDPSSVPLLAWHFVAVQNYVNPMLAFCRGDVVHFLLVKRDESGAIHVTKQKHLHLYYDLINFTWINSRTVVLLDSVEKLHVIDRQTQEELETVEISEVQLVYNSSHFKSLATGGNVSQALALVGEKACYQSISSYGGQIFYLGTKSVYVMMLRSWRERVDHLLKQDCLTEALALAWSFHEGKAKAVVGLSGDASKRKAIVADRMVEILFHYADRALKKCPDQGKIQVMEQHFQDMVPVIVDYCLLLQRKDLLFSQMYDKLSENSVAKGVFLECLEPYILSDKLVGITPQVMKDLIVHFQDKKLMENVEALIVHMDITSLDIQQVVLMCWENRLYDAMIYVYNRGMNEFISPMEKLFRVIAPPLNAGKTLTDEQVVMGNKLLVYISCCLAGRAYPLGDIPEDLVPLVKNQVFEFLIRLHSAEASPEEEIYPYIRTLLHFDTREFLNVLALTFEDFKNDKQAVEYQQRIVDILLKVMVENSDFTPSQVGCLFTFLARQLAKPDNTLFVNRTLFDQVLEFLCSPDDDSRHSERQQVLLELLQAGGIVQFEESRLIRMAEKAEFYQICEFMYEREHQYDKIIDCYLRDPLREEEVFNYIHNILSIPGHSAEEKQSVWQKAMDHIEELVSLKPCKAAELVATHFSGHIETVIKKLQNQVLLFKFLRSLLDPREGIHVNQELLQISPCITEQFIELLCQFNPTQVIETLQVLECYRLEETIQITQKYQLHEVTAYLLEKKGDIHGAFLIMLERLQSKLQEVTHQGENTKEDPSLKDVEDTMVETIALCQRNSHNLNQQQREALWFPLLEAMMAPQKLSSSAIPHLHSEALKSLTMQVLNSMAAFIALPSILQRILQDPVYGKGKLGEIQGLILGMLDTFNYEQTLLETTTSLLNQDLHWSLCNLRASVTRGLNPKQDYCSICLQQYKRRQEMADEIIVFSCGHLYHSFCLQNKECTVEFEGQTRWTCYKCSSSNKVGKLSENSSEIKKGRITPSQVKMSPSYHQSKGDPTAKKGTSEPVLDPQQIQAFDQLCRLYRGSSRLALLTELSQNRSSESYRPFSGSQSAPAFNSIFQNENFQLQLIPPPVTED
UniProt Q93009, sequence (Q93009 whole entry, looked up): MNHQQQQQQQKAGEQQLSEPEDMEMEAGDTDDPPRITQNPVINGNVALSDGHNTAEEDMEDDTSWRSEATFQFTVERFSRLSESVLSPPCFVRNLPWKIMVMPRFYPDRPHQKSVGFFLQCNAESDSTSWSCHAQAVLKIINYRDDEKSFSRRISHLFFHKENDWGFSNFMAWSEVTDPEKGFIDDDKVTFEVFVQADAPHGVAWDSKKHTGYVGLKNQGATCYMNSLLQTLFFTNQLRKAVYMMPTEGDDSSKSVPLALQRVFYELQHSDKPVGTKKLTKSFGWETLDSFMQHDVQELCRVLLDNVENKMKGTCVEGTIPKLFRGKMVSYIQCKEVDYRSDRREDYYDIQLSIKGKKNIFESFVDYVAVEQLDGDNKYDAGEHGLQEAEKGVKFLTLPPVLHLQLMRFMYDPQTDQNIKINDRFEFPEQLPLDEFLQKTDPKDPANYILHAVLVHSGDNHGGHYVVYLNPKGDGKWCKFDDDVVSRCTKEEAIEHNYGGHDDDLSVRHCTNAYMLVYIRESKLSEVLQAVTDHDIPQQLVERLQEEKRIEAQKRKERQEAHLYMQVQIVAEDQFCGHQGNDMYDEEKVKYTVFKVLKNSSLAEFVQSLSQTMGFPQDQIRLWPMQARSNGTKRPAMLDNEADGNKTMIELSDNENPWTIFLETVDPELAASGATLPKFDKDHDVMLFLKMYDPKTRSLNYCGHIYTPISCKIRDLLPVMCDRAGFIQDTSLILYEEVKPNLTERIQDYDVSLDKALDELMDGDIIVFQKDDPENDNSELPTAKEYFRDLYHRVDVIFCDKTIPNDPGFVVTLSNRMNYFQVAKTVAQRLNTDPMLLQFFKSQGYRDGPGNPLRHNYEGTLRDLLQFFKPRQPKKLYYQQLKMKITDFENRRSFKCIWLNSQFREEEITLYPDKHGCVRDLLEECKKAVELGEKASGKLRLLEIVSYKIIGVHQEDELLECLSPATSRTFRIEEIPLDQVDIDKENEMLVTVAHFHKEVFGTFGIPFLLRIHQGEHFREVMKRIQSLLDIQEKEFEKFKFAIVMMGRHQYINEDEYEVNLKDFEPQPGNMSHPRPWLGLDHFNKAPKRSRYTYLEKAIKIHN

Target	log2 fold change [1]	log2 fold change (filanesib)	log2 fold change (zotarolimus)	log2 fold change (idasanutlin)	log2 fold change (alisertib)	log2 fold change [2]	log2 fold change (gefitinib)	log2 fold change [3]	log2 fold change (lapatinib)	log2 fold change (pictilisib)	log2 fold change [4]	log2 fold change (crizotinib)	log2 fold change [5]	log2 fold change [6]	log2 fold change (duvelisib)	log2 fold change (gandotinib)	log2 fold change (tozasertib)	log2 fold change [7]	log2 fold change (doramapimod)	log2 fold change (ispinesib)
UBC (UniProt P0CG48)	-0.064	0.09	0.048	0	-0.002	0.06	0.038	0.018	-0.101	0.008	-0.003	0.208	0.05	0.064	0.075	0.014	0.009	-0.009	0.035	0.091
TMEM192 (UniProt Q8IY95)	-0.036	-0.162	-0.047	0.037	-0.048	-0.009	-0.047	0.099	-0.02	0.038	0.074	-0.45 (active)	0.043	0.04	0.026	0.059	-0.008	-0.022	0.024	-0.318 (active)
USP7 (UniProt Q93009)	0.034	-0.14	-0.007	-0.053	0.144	0.039	0.04	0.019	-0.029	0.002	0.008	-0.311	0.147	0.07	0.046	-0.157	-0.077	0.146	-0.039	-0.175
XPO6 (UniProt Q96QU8)	-0.453	-0.074	0.047	-0.079	0.171	0.064	-0.029	-0.052	-0.055	-0.025	-0.033	0.177	-0.277	0.031	-0.001	0.104	-0.011	0.027	0.179	0
UGGT1 (UniProt Q9NYU2)	-0.041	-0.008	0.012	-0.014	-0.07	0.009	-0.006	-0.01	0.035	-0.005	0.013	0	0.012	0.009	-0.005	0.005	0.008	0.016	0.017	0.012
USP34 (UniProt Q70CQ2)	0.021	0.011	-0.03	-0.239	0.021	0	-0.024	-0.073	0.011	0.135	-0.049	-0.142	0.046	0.051	0.078	-0.131	0.061	0.118	-0.006	-0.007
WDR47 (UniProt O94967)	0.057	-0.014	-0.006	-0.071	0.21	-0.029	-0.001	0.061	-0.007	0.077	-0.024	0.048	0.024	-0.003	0.109	0.09	-0.052	-0.011	-0.034	0.025
USP3 (UniProt Q9Y6I4)	0.131	-0.246	0.009	-0.039	0.085	-0.201	-0.007	-0.014	0.053	0.027	0.065	-0.131	0.043	-0.26	-0.008	-0.246	-0.003	0.155	-0.023	-0.04
UPF3B (UniProt Q9BZI7)	-0.044	0.26	-0.015	0.209	-0.048	0.187	0.061	-0.114	0.234	-0.058	0	0.091	-0.63	0.542	-0.125	0.452	0.071	0.064	0.295	-0.222
WEE1 (UniProt P30291)	-0.157	0.217	-0.068	0.356	-0.322	0.039	-0.083	-0.615	0.125	-0.095	-0.3	-0.025	-1.07 (active)	0.094	0.026	0.247	-0.5	-0.049	0.026	0.046
UBE4B isoform 4 (UniProt O95155)	0.04	-0.009	-0.008	-0.031	-0.035	0.021	-0.048	0.021	-0.01	0.063	0.016	-0.013	0.012	-0.015	0.012	-0.048	0.035	0.019	-0.048	0
TPP1 (UniProt O14773)	0.024	-0.175	0	-0.008	0.168	-0.072	-0.039	0.087	-0.026	0.011	0.025	-0.371 (active)	0.022	-0.026	0.056	0.049	-0.009	-0.016	0.008	-0.189
TRAPPC2L (UniProt Q9UL33)	-0.102	-0.05	0.098	-0.026	-0.029	0.03	0	-0.062	0.088	-0.018	0.009	-0.035	0.054	0.035	0.026	-0.023	0.015	0.001	-0.143	0.119
TMEM173 (UniProt Q86WV6)	-0.177	0.007	0.025	-0.209	-0.073	0.034	-0.013	-0.008	-0.062	-0.037	0.042	0.147	0.041	0.004	0.017	-0.151	0.01	0.078	0.023	0.037
VPS8 (UniProt Q8N3P4)	0.092	0.001	0.043	-0.03	0.133	0.01	0.076	-0.025	0.046	0.055	0.024	-0.12	0.016	0.127	0.038	-0.097	0.065	0.083	0	-0.154

— the supplement of paper PMC10849652
